Measurements as given in PubChem BioAssay (NCATS).
Records with an inconclusive call do not appear. A call without a number means that no potency is given here. Calls of active or inactive are those of the source. Calls follow the shape of the dose curve; as a rule, active = well fitted curve in the direction sought with a large enough effect; inconclusive = small, poorly fitted or top-dose-only effect, or another doubt; inactive = no such curve, though single readings can be large; an effect the other way counts as inactive or inconclusive.

What was measured:
[1] = P-glycoprotein substrates identified in KB-3-1 adenocarcinoma cell line, qHTS therapeutic library screen (AID 1346986); details: KB-3-1 parental cells viability, CellTiter-Glo, 72 h; series mostly up to 44.5 µM; also: nearly all actives have a fitted effect of over 60% in size;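 also: potency is for cytotoxicity meaning loss of cell viability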
Summary of the method: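 Dose-response cytotoxicity, KB-3-1 vs P-gp-high KB-8-5-11, no colchicine in assay medium. Read: CellTiter-Glo at 72 h.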

[2] = P-glycoprotein substrates identified in KB-8-5-11 adenocarcinoma cell line, qHTS therapeutic library screen (AID 1346987); details: KB-8-5-11 (P-gp overexpressing) viability, CellTiter-Glo, 72 h; series mostly up to 44.5 µM; also: nearly all actives have a fitted effect of over 65% in size
Summary of the method: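 Human cervical adenocarcinoma KB-8-5-11 cells, selected in colchicine to over-express P-gp and assayed without it, were exposed for 72 h to titrated compounds. An ATP-based luminescent viability signal gave AC50.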
Potency is read from the fitted curve at half-maximal effect.

SMILES	Potency [1]	Potency [2]
CNc1nc(Nc2ccc(C(=O)N3CCOCC3)cc2OC)nc2[nH]cc(Cl)c12	7.31 µM (active)	5.8 µM (active)
CC(=O)O[C@@H]1CC[C@@]2(C)C(CC[C@]3(C)C2[C@H](O)C=C2[C@H]4[C@@H](C)[C@H](C)CC[C@]4(C)CC[C@]23C)[C@@]1(C)C(=O)O (some centres not stated)	inactive	inactive
CC1(C)CC[C@]2(C(=O)O[C@@H]3O[C@H](CO)[C@@H](O)[C@H](O)[C@H]3O)CC[C@]3(C)C(=CCC4[C@@]5(C)CC[C@H](O[C@@H]6O[C@H](C(=O)O)[C@H](O)[C@H](O)[C@H]6O)C(C)(C)C5CC[C@]43C)[C@@H]2C1 (some centres not stated)	–	inactive
O=C(Nc1ccccc1C(=O)Nc1ccc(CCO)cc1)c1ccc([N+](=O)[O-])cc1	inactive	inactive
C=C1CC[C@@H]2[C@](C)(CO)[C@H](O)CC[C@@]2(C)[C@@H]1CC(O)C1=CCOC1=O (some centres not stated)	inactive	inactive
CC(=O)Nc1nc(C)c(-c2nc(N3CCCC(O)C3)no2)s1 (configuration not stated)	13 µM (active)	18.4 µM (active)
C[C@H](Nc1ncnc2nc[nH]c12)c1cc2cccc(Cl)c2c(=O)n1-c1ccccc1	20.6 µM (active)	inactive
N#Cc1cc(-c2ccnc(Nc3ccc(N4CCOCC4)cc3)n2)ccc1OC1CCOCC1	13 µM (active)	16.4 µM (active)
COc1c(C(C)C)c(O)c(O)c2c1C(OC)[C@H]1OC(=O)[C@@]23CCCC(C)(C)[C@H]13 (some centres not stated)	inactive	inactive
C=C1C(=O)OC2/C=C(\CO)CC/C=C(\C=O)C(OC)C(OC(=O)C(C)CC)C12 (configuration not stated)	inactive	inactive
O=C([C@@H](Cc1cccc(C(F)(F)F)c1)NS(=O)(=O)c1cc(F)c2c(c1)CCNC2)N1CCCC1	inactive	inactive
COC1=CC(=O)C=C(C)C12Oc1c(Cl)c(OC)cc(OC)c1C2=O (configuration not stated)	inactive	inactive
CCC(C)C(C(=O)OCC[N+](C)(CC)CC)c1ccccc1 (configuration not stated)	–	inactive
Fc1ccc2[nH]ccc2c1-c1nc(N2CCOCC2)c2sc(CN3CCN(CC4CC4)CC3)cc2n1	–	20.6 µM (active)
CCC(=O)O	–	inactive
CO[C@@H]1CC(OC2CCC3(C)C(CCC45CCC(C6=CC(=O)OC6)C(C)(CCC43)C5=O)C2)O[C@H](C)[C@@H]1O[C@@H]1O[C@H](CO[C@@H]2O[C@H](CO)[C@@H](O)[C@H](O)[C@H]2O)[C@@H](O)[C@H](O)[C@H]1O (some centres not stated)	–	4.37 µM (active)

SMILES	Potency [1]	Potency [2]
CC(=O)OCC(=O)[C@@]12O[C@@H]1C[C@H]1[C@@H]3CC=C4C[C@@H](O)CC[C@]4(C)[C@H]3CC[C@@]12C	–	inactive
C#CCCCn1cc(-c2cccc3c2N[C@H](C)CC(=O)N3)cn1	–	1.46 µM (active)
CCCCCCCCn1cc(CN(CC)CC)c2cc(-c3cnc(N)nc3)ccc21	–	18.4 µM (active)
CC(C)(C)[C@H](NC(=O)c1ccc(N)c(Cl)c1)C(=O)N1CCC[C@H]1C(=O)N[C@H](C#N)CC(=O)O	–	inactive
CC[C@H]1OC(=O)[C@H](C)[C@@H](O[C@H]2C[C@@](C)(OC)[C@@H](O)[C@H](C)O2)[C@H](C)[C@@H](O[C@H]2O[C@H](C)C[C@H](N(C)C)[C@H]2O)[C@](C)(O)C[C@@H](C)C(=O)[C@H](C)[C@@H](O)[C@]1(C)O	–	inactive
C/C=C(/CC[C@@H](C)[C@H]1CC[C@H]2C3=CC[C@H]4[C@H](C)[C@@H](O)CC[C@]4(C)[C@H]3CC[C@]12C)C(C)C	–	inactive
O=C1Nc2ccccc2-c2nc3ccccc3c(=O)n2-c2c(O)cccc21	–	inactive
COC(=O)c1ccc2c(c1)[nH]c1ncnc(NCCCN3CCCCC3)c12	–	inactive
OC1CCC(Nc2nc(-c3ccccc3)nc3[nH]ccc23)CC1 (configuration not stated)	–	inactive
O=C(Nc1ccc(N2C(=O)[C@@H]3[C@H](C2=O)[C@@H]2C=C[C@H]3C2)c(Cl)c1)c1ccccn1	–	inactive
CC(C)C[C@@H]1NC(=O)[C@@H]2C[C@@]34C[C@@H]5[C@@]6(C)CCCC(C)(C)C6CC[C@@]5(C)N(c5ccccc53)[C@H]4N2C1=O (some centres not stated)	–	inactive
O=C(c1ccc(OC(F)F)c(C#Cc2ccccn2)c1)N1Cc2cccnc2C1	–	inactive
CC/C=C\CC1C(=O)C=CC1(CCCCC1CCC(=O)O1)OC(C)=O (configuration not stated)	–	inactive
CC1=C2C[C@@]3(C)C(CCC[C@@H]3C)C(O)C2OC1=O (some centres not stated)	–	inactive
Cc1cc(OCCCS(C)(=O)=O)cc(C)c1-c1cccc(COc2ccc3c(c2)OCC3CC(=O)O)c1 (configuration not stated)	–	inactive
